Laboratory results published in the supplement of paper PMC6992640.

Columns and labels:
HCI01 = cells of a triple-negative basal-like breast cancer xenograft; assay: cell viability of combination (% of vehicle); higher = less cytotoxic; details: 1 µM; 72 h; partner dose: 10 nM
Method: (§1)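 PDX cells were treated for 72 h with each drug at 1 µM plus afatinib (10 nM; 1 µM for WHIM30). Luciferase viability is expressed as percent of vehicle.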

WHIM2 = cells of a triple-negative basal-like breast cancer xenograft; assay: as above; details: 1 µM; 72 h; partner dose: 10 nM
Method: as §1

Row | Structure (SMILES) | cell viability of combination (HCI01) | cell viability of combination (WHIM2)
1 | Nc1ccc2cc3ccc([NH3+])cc3nc2c1.Nc1ccc2cc3ccc([NH3+])cc3nc2c1.O=S(=O)([O-])[O-] [Proflavine Hemisulfate] + CN(C)C/C=C/C(=O)Nc1cc2c(Nc3ccc(F)c(Cl)c3)ncnc2cc1O[C@H]1CCOC1 [Afatinib] | 59.6 | 29.5
2 | Cc1c(C(=O)NN2CCCCC2)nn(-c2ccc(Cl)cc2Cl)c1-c1ccc(Cl)cc1 [Rimonabant] + CN(C)C/C=C/C(=O)Nc1cc2c(Nc3ccc(F)c(Cl)c3)ncnc2cc1O[C@H]1CCOC1 [Afatinib] | 56.7 | 48.4
3 | CCCCc1oc2ccccc2c1C(=O)c1cc(I)c(OCCN(CC)CC)c(I)c1.Cl [Amiodarone HCl] + CN(C)C/C=C/C(=O)Nc1cc2c(Nc3ccc(F)c(Cl)c3)ncnc2cc1O[C@H]1CCOC1 [Afatinib] | 68.8 | 57.7
4 | CN(C)CCOc1ccc(C(=C(CCCl)c2ccccc2)c2ccccc2)cc1.O=C(O)CC(O)(CC(=O)O)C(=O)O [Toremifene Citrate] + CN(C)C/C=C/C(=O)Nc1cc2c(Nc3ccc(F)c(Cl)c3)ncnc2cc1O[C@H]1CCOC1 [Afatinib] | 70.8 | 55.7
5 | Clc1ccc(COC(Cn2ccnc2)c2ccc(Cl)cc2Cl)c(Cl)c1.O=[N+]([O-])O (centres undefined) [Miconazole Nitrate] + CN(C)C/C=C/C(=O)Nc1cc2c(Nc3ccc(F)c(Cl)c3)ncnc2cc1O[C@H]1CCOC1 [Afatinib] | 63.9 | 52.2
6 | O=C(c1ccc(F)c(F)c1Nc1ccc(I)cc1F)N1CC(O)(C2CCCCN2)C1 (centres undefined) [Cobimetinib] + CN(C)C/C=C/C(=O)Nc1cc2c(Nc3ccc(F)c(Cl)c3)ncnc2cc1O[C@H]1CCOC1 [Afatinib] | 42.2 | 27
7 | C=CC(=O)N1CCC(Oc2cc3c(Nc4ccc(Cl)c(Cl)c4F)ncnc3cc2OC)CC1 [Poziotinib] + CN(C)C/C=C/C(=O)Nc1cc2c(Nc3ccc(F)c(Cl)c3)ncnc2cc1O[C@H]1CCOC1 [Afatinib] | 42.9 | 22.2
8 | Cc1c(-c2ccc(O)cc2)n(Cc2ccc(OCCN3CCCCCC3)cc2)c2ccc(O)cc12.Cl [Bazedoxifene HCl] + CN(C)C/C=C/C(=O)Nc1cc2c(Nc3ccc(F)c(Cl)c3)ncnc2cc1O[C@H]1CCOC1 [Afatinib] | 64.6 | 49.7
9 | C=C(c1ccc(C(=O)O)cc1)c1cc2c(cc1C)C(C)(C)CCC2(C)C [Bexarotene] + CN(C)C/C=C/C(=O)Nc1cc2c(Nc3ccc(F)c(Cl)c3)ncnc2cc1O[C@H]1CCOC1 [Afatinib] | 51.8 | 35.7
10 | CNCCC(Oc1ccc(C(F)(F)F)cc1)c1ccccc1.Cl (centres undefined) [Fluoxetine HCl] + CN(C)C/C=C/C(=O)Nc1cc2c(Nc3ccc(F)c(Cl)c3)ncnc2cc1O[C@H]1CCOC1 [Afatinib] | 46.4 | 43.8
11 | COc1cccc2c1C(=O)c1c(O)c3c(c(O)c1C2=O)C[C@@](O)(C(C)=O)C[C@@H]3O[C@H]1C[C@H](N)[C@H](O)[C@H](C)O1.Cl [Daunorubicin HCl] + CN(C)C/C=C/C(=O)Nc1cc2c(Nc3ccc(F)c(Cl)c3)ncnc2cc1O[C@H]1CCOC1 [Afatinib] | 70.7 | 9.65
12 | CCCCCCCCCCCC1=C(O)C(=O)C=C(O)C1=O [Embelin] + CN(C)C/C=C/C(=O)Nc1cc2c(Nc3ccc(F)c(Cl)c3)ncnc2cc1O[C@H]1CCOC1 [Afatinib] | 52.9 | 42.9
13 | COc1ccc2cc1Oc1ccc(cc1)CC1c3c(cc4c(c3Oc3cc5c(cc3OC)CCN(C)C5C2)OCO4)CCN1C (centres undefined) [Cepharanthine] + CN(C)C/C=C/C(=O)Nc1cc2c(Nc3ccc(F)c(Cl)c3)ncnc2cc1O[C@H]1CCOC1 [Afatinib] | 48.5 | 38.1
14 | CNC1CCC(c2ccc(Cl)c(Cl)c2)c2ccccc21.Cl (centres undefined) [Sertraline HCl] + CN(C)C/C=C/C(=O)Nc1cc2c(Nc3ccc(F)c(Cl)c3)ncnc2cc1O[C@H]1CCOC1 [Afatinib] | 53.4 | 49.2
15 | COc1cccc2c1C(=O)c1c(O)c3c(c(O)c1C2=O)CC(O)(C(=O)CO)CC3OC1CC(N)C(O)C(C)O1.Cl (centres undefined) [Epirubicin HCl] + CN(C)C/C=C/C(=O)Nc1cc2c(Nc3ccc(F)c(Cl)c3)ncnc2cc1O[C@H]1CCOC1 [Afatinib] | 58 | 10.2
16 | CCCCCOc1ccc(-c2ccc(-c3ccc(C(=O)N[C@H]4C[C@@H](O)[C@@H](O)NC(=O)[C@@H]5[C@@H](O)[C@@H](C)CN5C(=O)[C@H]([C@@H](C)O)NC(=O)[C@H]([C@H](O)[C@@H](O)c5ccc(O)cc5)NC(=O)[C@@H]5C[C@@H](O)CN5C(=O)[C@H]([C@@H](C)O)NC4=O)cc3)cc2)cc1 [Anidulafungin] + CN(C)C/C=C/C(=O)Nc1cc2c(Nc3ccc(F)c(Cl)c3)ncnc2cc1O[C@H]1CCOC1 [Afatinib] | 55.5 | 43
17 | Clc1ccc(CSC(Cn2ccnc2)c2ccc(Cl)cc2Cl)cc1.O=[N+]([O-])O (centres undefined) [Sulconazole Nitrate] + CN(C)C/C=C/C(=O)Nc1cc2c(Nc3ccc(F)c(Cl)c3)ncnc2cc1O[C@H]1CCOC1 [Afatinib] | 62.8 | 49.5
18 | CCc1oc2ccccc2c1C(=O)c1cc(Br)c(O)c(Br)c1 [Benzbromarone] + CN(C)C/C=C/C(=O)Nc1cc2c(Nc3ccc(F)c(Cl)c3)ncnc2cc1O[C@H]1CCOC1 [Afatinib] | 56.3 | 48
19 | CO[C@H]1/C=C/O[C@@]2(C)Oc3c(C)c(O)c4c(O)c(c(/C=N/N5CCN(C6CCCC6)CC5)c(O)c4c3C2=O)NC(=O)/C(C)=C\C=C\[C@H](C)[C@H](O)[C@@H](C)[C@@H](O)[C@@H](C)[C@H](OC(C)=O)[C@@H]1C [Rifapentine] + CN(C)C/C=C/C(=O)Nc1cc2c(Nc3ccc(F)c(Cl)c3)ncnc2cc1O[C@H]1CCOC1 [Afatinib] | 56.2 | 46.2
20 | CNC(=O)c1cc(Oc2ccc(NC(=O)Nc3ccc(Cl)c(C(F)(F)F)c3)c(F)c2)ccn1.Cl [Regorafenib hydrochloride] + CN(C)C/C=C/C(=O)Nc1cc2c(Nc3ccc(F)c(Cl)c3)ncnc2cc1O[C@H]1CCOC1 [Afatinib] | 52 | 43.3
21 | COc1cc2c(Oc3ccc(NC(=O)C4(C(=O)Nc5ccc(F)cc5)CC4)cc3F)ccnc2cc1OCCCN1CCOCC1 + CN(C)C/C=C/C(=O)Nc1cc2c(Nc3ccc(F)c(Cl)c3)ncnc2cc1O[C@H]1CCOC1 [Afatinib] | 33.9 | 37.7
22 | CNCCCC12CCC(c3ccccc31)c1ccccc12.Cl [Maprotiline HCl] + CN(C)C/C=C/C(=O)Nc1cc2c(Nc3ccc(F)c(Cl)c3)ncnc2cc1O[C@H]1CCOC1 [Afatinib] | 55.1 | 46
23 | CC(C)N=c1cc2n(-c3ccc(Cl)cc3)c3ccccc3nc-2cc1Nc1ccc(Cl)cc1 [Clofazimine] + CN(C)C/C=C/C(=O)Nc1cc2c(Nc3ccc(F)c(Cl)c3)ncnc2cc1O[C@H]1CCOC1 [Afatinib] | 45.8 | 38.9
24 | COc1cc2nccc(Oc3ccc(NC(=O)Nc4cc(C)on4)c(Cl)c3)c2cc1OC [Tivozanib (AV-951)] + CN(C)C/C=C/C(=O)Nc1cc2c(Nc3ccc(F)c(Cl)c3)ncnc2cc1O[C@H]1CCOC1 [Afatinib] | 43.9 | 39.8
25 | CC(C)(C)c1ccc(C(=O)CCCN2CCC(OC(c3ccccc3)c3ccccc3)CC2)cc1 [Ebastine] + CN(C)C/C=C/C(=O)Nc1cc2c(Nc3ccc(F)c(Cl)c3)ncnc2cc1O[C@H]1CCOC1 [Afatinib] | 48.2 | 50.3
26 | Clc1ccc(C(Cn2ccnc2)OCc2ccc(Sc3ccccc3)cc2)c(Cl)c1.O=[N+]([O-])O (centres undefined) [Fenticonazole Nitrate] + CN(C)C/C=C/C(=O)Nc1cc2c(Nc3ccc(F)c(Cl)c3)ncnc2cc1O[C@H]1CCOC1 [Afatinib] | 49.2 | 49.9
27 | Cl.OC(c1cc(C(F)(F)F)nc2c(C(F)(F)F)cccc12)C1CCCCN1 (centres undefined) [Mefloquine hydrochloride] + CN(C)C/C=C/C(=O)Nc1cc2c(Nc3ccc(F)c(Cl)c3)ncnc2cc1O[C@H]1CCOC1 [Afatinib] | 49.3 | 55.9
